Measured values from PubChem BioAssay AID2384 (Southern Research Specialized Biocontainment Screening …, 2010).
Hit rate of the full screen: of about 2,300 compounds, about 1,100 (48%) were called active. So high a share suggests a set chosen from earlier hits. This is one part of the list. Potency and affinity values are given separately. Values without a mark were called inactive. The rule behind the calls is not given here.

Experiment: S. typhi counter-screen signal inhibition – fluorescence, 4 h, counter-screen for PhoP regulon inhibitor project, dose response (AID 2384)
Conditions: S. typhi GFP reporter counter-screen; series mostly up to 150 µM; inhibition: at the top concentration

Structure (SMILES) | inhibition
CCc1nn(CCCN2CCN(c3cccc(Cl)c3)CC2)c(=O)n1CCOc1ccccc1 | 35%
Cc1nn(Cc2ccccc2Cl)c2sc(C(=O)Nc3ccccc3N3CCOCC3)cc12 | -13.9%
CN1C(=O)C2(Nc3ccccc3-c3nc4ccccc4n32)c2ccccc21 (stereo not drawn) | 15%
Oc1c(Br)cc(Br)cc1CNc1ccccn1 | 20.5%
CC(C)N=C1NN=C(c2ccc(F)cc2)CS1 | -1.84%
Cc1c(O)cccc1C(=O)N[C@@H](CSc1ccccc1)[C@H](O)CN1C[C@H]2CCCC[C@H]2C[C@H]1C(=O)NC(C)(C)C | 25.7%
COc1ccc(OCC(=O)Nc2ccc3c(c2)nc(CCN2CCC(C)CC2)n3C)cc1 | -8.27%
Cn1c(CN2CCCCC2)nc2cc(NS(=O)(=O)c3ccc(Cl)cc3)ccc21 | 29.6%
O=C(Nc1ccccc1)C1=C(O)CC(c2ccc(Cl)cc2)N2CCN=C12 (stereo not drawn) | -11%
O=c1c2cnn(-c3ccccc3)c2ncn1CCc1ccccc1 | 12.7%
COc1ccccc1NC(=O)Cn1nc(-c2ccncc2)nc1SCC(=O)NC1CCCC1 | 11.8%
O=C(NC(=O)c1ccccc1)OCC1CCCN2CCCCC12 (stereo not drawn) | -11.2%
C=CCn1c(C)c(C(C)=O)c(SC)nc1=S | 5.5%
Nc1nonc1C(=O)NCCN=Cc1cc(Cc2ccccc2)cc(Br)c1O | 26%
CCN(CC)Cc1c(C(=O)N/N=C/c2cccs2)nnn1-c1nonc1N | 19.4%
CCOC(=O)c1c(C)[nH]c(C(=O)CN2C(=O)NC(C)(c3ccc4ccccc4c3)C2=O)c1C (stereo not drawn) | 6.12%
CCOC(=O)C(NC(=O)c1cccnc1)(Nc1cccc(C)n1)C(F)(F)F (stereo not drawn) | -9.61%
Nc1[nH]c(=O)ncc1F | -3.81%
N#CCC(=O)N/N=C/c1ccccc1Cl | 7.9%
CCN(CC)Cc1c(C(=O)N/N=C/c2cccc3ccccc23)nnn1-c1nonc1N | -54.3%

Structure (SMILES) | inhibition
COc1ccc(/C=N/NC(=O)c2cccnc2)cc1 | 17.4%
O=C(Nc1cccnc1)c1cc(Br)c(Br)s1 | 17.9%
O=C(N/N=C/c1cccnc1)c1cccc(Cl)c1 | 32.1%
CCN(CC)S(=O)(=O)c1cc(NC(=O)C2Cc3ccccc3C(=O)O2)ccc1C (stereo not drawn) | 20.1%
Cc1ncc([N+](=O)[O-])n1CC(=O)NC1CCCC1 | 7.22%
CC(C)C(c1nnnn1Cc1ccccc1)N(CCCO)Cc1cc2cc3c(cc2[nH]c1=O)OCO3 (stereo not drawn) | 3.39%
COC(=O)c1ccc(CSc2ccc3nnc(-c4ccc(OC)c(OC)c4)n3n2)o1 | -14.4%
CCOc1ccc2nnnn2n1 | 11.9%
Cc1ccsc1/C=N/Nc1ccc(C(=O)O)cc1 | 30.1%
Cc1ccsc1/C=N/NC(=O)c1ccncc1 | 13.8%
CCOC(=O)C1Nc2c(F)cc(C)cc2C2c3ccccc3CC12 (stereo not drawn) | 2.54%
CC1(C)CC(=O)C(C=NCC2CCN(C(=O)Cc3ccccc3)CC2)=C(O)C1 | 3.43%
Cc1ccc(/C=N/NC(=O)CSc2nc3ccccc3n2C)s1 | 12%
CC(C)c1ccc(NC(=O)CSc2nnc(-c3ccccn3)n2C)cc1 | -19.7%
COc1ccc(NC(=O)CC2Sc3ncnn3C2=O)cc1 (stereo not drawn) | 24.8%
COc1ccc(CCNC2CCCCC2)cc1 | -14.9%
O=Cc1cc(CCC(=O)O)ccc1O | 34.3%
CCOC(=O)c1ccc(NC(=O)c2cc3c(s2)CCC3)cc1 | 13%
CCOC(=O)c1ccc(NC(=O)CSc2nc(N3CCOCC3)nc(N3CCOCC3)n2)cc1 | 3.08%
CCCCCCOc1ccc(N2C(=O)CC(SC(=NCC)NCC)C2=O)cc1 (stereo not drawn) | -11.7%

Structure (SMILES) | inhibition
CCCCOc1ccc(CN2CCC(O)CC2)cc1 | 37.8%
Cc1cc(C)n2nc(SCn3nnc4ccccc4c3=O)nc2n1 | 13.7%
O=C(CCNC(=O)c1ccco1)Nc1cccc(Br)c1 | 35%
Cc1ccc(NC(=O)CSc2ccc(-c3ccco3)nn2)cc1 | 29.4%
CCC1(CC)C(=O)NC(=O)NC1=Nc1cccc(OC)c1 | -22%
Cc1ccc(N2C(N)=C(C#N)C(c3cccnc3)C3=C2CC(C)(C)CC3=O)cc1 (stereo not drawn) | -10.7%
C=CCSc1nnc(NC(=O)CSc2nc3ccccc3o2)s1 | 21%
COc1ccccc1C(=O)NNC1=C(C(=O)C(F)(F)F)CCC1 | 36.3%
Cc1cc(C)c(-n2nnnc2SC(C)C)c(C)c1 | 22.1%
COc1cc2c(cc1OC)[C@H](Cc1ccc(O)cc1)NCC2 | 26.9%
Cc1cccc(N2CCN(C(=O)CCN3C(=S)NC(C)(C)CC3C)CC2)c1C (stereo not drawn) | -24%
COc1cc2c(cc1OC)CN(C(=O)CCCN1C(=O)c3ccccc3C1=O)CC2 | 14.8%
COc1ccc(C(=O)Oc2cc(C(=S)N3CCOCC3)ccc2OC)cc1 | -14.6%
Cc1c(-n2c(SCC(=O)C(C)(C)C)nc3ccccc3c2=O)c(=O)n(-c2ccccc2)n1C | 6.64%
NC(=O)c1ccc[n+](CC(=O)c2cccc([N+](=O)[O-])c2)c1 | -22.5%
NC(=O)c1cc(C(=O)c2ccc(Cl)cc2Cl)c[nH]1 | 36.3%
O=Cc1ccc(N2CCCCCC2)cc1 | 6.54%
CC(C)CN1CCN(Cc2cnc(N3CCOCC3)s2)CC1CCO (stereo not drawn) | -6.77%
